# Test results published in PubChem BioAssay (NCATS).
# Results filed as inconclusive are left out. Where a call stands in place of a potency, no number is given. Values without a mark were called inactive. Activity calls are given as the source filed them. Calls come from the whole dose curve; as a rule, active = well fitted curve in the direction sought with a large enough effect; inconclusive = small, poorly fitted or top-dose-only effect, or another doubt; inactive = no such curve, though single readings can be large; an effect the other way counts as inactive or inconclusive.
# What was measured:
# C33A = experiment: Primary qHTS to identify gynecologic anti-cancer compounds using libraries of approved drugs and bioactive compounds (AID 1345084); conditions: Gynecologic cancer cell panel viability, ATPlite luminescence, 48 h; series mostly up to 57.5 µM; note: nearly all actives have a fitted effect of over 55% in size
# Summary of the method: (§1)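 Cell viability after 48 h drug treatment, ATPlite luminescence readout; five doses.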
# CAOV3 = experiment: as above; conditions: Gynecologic cancer cell panel viability, ATPlite luminescence, 48 h; series mostly up to 57.5 µM
# Summary of the method: as §1
# CASKI = experiment: as above; conditions: Gynecologic cancer cell panel viability, ATPlite luminescence, 48 h; series mostly up to 57.5 µM
# Summary of the method: as §1
# Es-2 = experiment: as above; conditions: Gynecologic cancer cell panel viability, ATPlite luminescence, 48 h; series mostly up to 57.5 µM
# Summary of the method: as §1
# HeLa = experiment: as above; conditions: Gynecologic cancer cell panel viability, ATPlite luminescence, 48 h; series mostly up to 57.5 µM
# Summary of the method: as §1
# Hek293T = experiment: as above; conditions: Gynecologic cancer cell panel viability, ATPlite luminescence, 48 h, control line for the selectivity index; series mostly up to 57.5 µM
# Summary of the method: as §1
# JEG-3 = experiment: as above; conditions: Gynecologic cancer cell panel viability, ATPlite luminescence, 48 h; series mostly up to 57.5 µM
# Summary of the method: as §1
# OV90 = experiment: as above; conditions: Gynecologic cancer cell panel viability, ATPlite luminescence, 48 h; series mostly up to 57.5 µM
# Summary of the method: as §1
# SKOV3 = experiment: as above; conditions: Gynecologic cancer cell panel viability, ATPlite luminescence, 48 h; series mostly up to 57.5 µM
# Summary of the method: as §1
# Tov-21-G = experiment: as above; conditions: Gynecologic cancer cell panel viability, ATPlite luminescence, 48 h; series mostly up to 57.5 µM
# Summary of the method: as §1
# Tov112D = experiment: as above; conditions: Gynecologic cancer cell panel viability, ATPlite luminescence, 48 h; series mostly up to 57.5 µM
# Summary of the method: as §1
# PA-1 = experiment: as above; conditions: Gynecologic cancer cell panel viability, ATPlite luminescence, 48 h; series mostly up to 57.5 µM
# Summary of the method: as §1
# [1] = qHTS assay to identify inhibitors of the type 1 interferon - major histocompatibility complex class I in skeletal muscle: Counter screen cell viability and HiBit confirmation (AID 1347412); conditions: iHSKM muscle cells + IFN-b, HiBiT or CellTiter-Glo, 24 h; note: nearly all actives have a fitted effect of over 60% in size
# Summary of the method: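 Duplicate plates, pinned identically: one read for HiBiT-tagged endogenous HLA-B luminescence, the other for ATP-content viability via CellTiter Glo. Cells were genome-engineered human myoblasts given 4 ng/ml IFN-b; compounds 12-pt, 1:3 from 46 uM final; 24 hr exposure.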
# Potency is the fitted concentration of half-maximal effect.
smiles,measurement,setting,value
CCCCC1CCN(CCCN2C(=O)CCc3ccccc32)CC1,Potency,C33A,inactive
same,Potency,CAOV3,inactive
same,Potency,CASKI,inactive
same,Potency,Es-2,inactive
same,Potency,HeLa,inactive
same,Potency,Hek293T,inactive
same,Potency,JEG-3,inactive
same,Potency,OV90,inactive
same,Potency,SKOV3,inactive
same,Potency,Tov-21-G,inactive
same,Potency,Tov112D,inactive
O=C(Nc1ccc(N(Cc2ccsc2)C(=O)Cn2nnc3ccccc32)cc1)C1CC1,Potency,C33A,inactive
same,Potency,CAOV3,inactive
same,Potency,CASKI,inactive
same,Potency,Es-2,inactive
same,Potency,HeLa,inactive
same,Potency,Hek293T,inactive
same,Potency,JEG-3,inactive
same,Potency,OV90,inactive
same,Potency,SKOV3,inactive
same,Potency,Tov-21-G,inactive
same,Potency,Tov112D,inactive
COc1ccc(CCc2nc3cc(-c4c(C)noc4C)ccc3n2CC(C)N2CCOCC2)cc1Cl (stereo unspecified),Potency,C33A,inactive
same,Potency,CAOV3,inactive
same,Potency,CASKI,inactive
same,Potency,Es-2,inactive
same,Potency,HeLa,inactive
same,Potency,Hek293T,inactive
same,Potency,JEG-3,inactive
same,Potency,OV90,inactive
same,Potency,Tov-21-G,inactive
same,Potency,Tov112D,inactive
CC(=O)c1c(C)cc2cccc(O)c2c1O[C@@H]1O[C@H](CO)[C@@H](O)[C@H](O)[C@H]1O,Potency,C33A,inactive
same,Potency,CAOV3,inactive
same,Potency,CASKI,inactive
same,Potency,Es-2,inactive
same,Potency,HeLa,inactive
same,Potency,Hek293T,inactive
same,Potency,JEG-3,inactive
same,Potency,OV90,inactive
same,Potency,SKOV3,inactive
same,Potency,Tov112D,inactive
CC1(C)CC[C@]2(C(=O)O[C@@H]3O[C@H](CO)[C@@H](O)[C@H](O)[C@H]3O)CC[C@]3(C)C(=CCC4[C@@]5(C)CC[C@H](O[C@@H]6O[C@H](C(=O)O)[C@H](O)[C@H](O)[C@H]6O)C(C)(C)C5CC[C@]43C)[C@@H]2C1 (stereo partly specified),Potency,C33A,inactive
same,Potency,CAOV3,inactive
same,Potency,CASKI,inactive
same,Potency,Es-2,inactive
same,Potency,HeLa,inactive
same,Potency,Hek293T,inactive
same,Potency,JEG-3,inactive
same,Potency,OV90,inactive
same,Potency,SKOV3,inactive
same,Potency,Tov112D,inactive
CCn1c(=O)c(-c2ccc(-c3cncs3)cc2Cl)cc2cnc(Nc3ccc(N4CCN(C)CC4)cc3)nc21,Potency,C33A,inactive
same,Potency,CAOV3,inactive
same,Potency,CASKI,inactive
same,Potency,Es-2,inactive
same,Potency,HeLa,inactive
same,Potency,Hek293T,inactive
same,Potency,JEG-3,inactive
same,Potency,OV90,inactive
same,Potency,SKOV3,inactive
same,Potency,Tov112D,inactive
O=C(O)CCc1nccc2c1[nH]c1ccccc12,Potency,C33A,inactive
same,Potency,CAOV3,inactive
same,Potency,CASKI,inactive
same,Potency,Es-2,inactive
same,Potency,HeLa,inactive
same,Potency,Hek293T,inactive
same,Potency,JEG-3,inactive
same,Potency,OV90,inactive
same,Potency,SKOV3,inactive
same,Potency,Tov-21-G,inactive
same,Potency,Tov112D,inactive
O=C(Nc1ccc(-c2ccnc(Nc3ccc(N4CCOCC4)cc3)n2)cc1)C1CCCN1 (stereo unspecified),Potency,C33A,inactive
same,Potency,CAOV3,inactive
same,Potency,CASKI,inactive
same,Potency,Es-2,inactive
same,Potency,HeLa,inactive
same,Potency,Hek293T,inactive
same,Potency,JEG-3,inactive
same,Potency,OV90,inactive
same,Potency,SKOV3,inactive
same,Potency,Tov112D,inactive
O=c1[nH]c2ccc(C#CCN3CCC(Cc4ccccc4)CC3)cc2[nH]1,Potency,C33A,inactive
same,Potency,CAOV3,inactive
same,Potency,CASKI,inactive
same,Potency,Es-2,inactive
same,Potency,HeLa,inactive
same,Potency,Hek293T,inactive
same,Potency,JEG-3,inactive
same,Potency,OV90,inactive
same,Potency,SKOV3,inactive
same,Potency,Tov-21-G,inactive
same,Potency,Tov112D,inactive
COC1=CC(=O)O/C1=C(/OC)[C@@H]1O[C@H]1c1ccccc1,Potency,C33A,inactive
same,Potency,CAOV3,inactive
same,Potency,CASKI,inactive
same,Potency,Es-2,inactive
same,Potency,HeLa,inactive
same,Potency,Hek293T,inactive
same,Potency,JEG-3,inactive
same,Potency,OV90,inactive
same,Potency,SKOV3,inactive
same,Potency,Tov-21-G,inactive
same,Potency,Tov112D,inactive
C/C=C/C=C/C=C/C(=O)O[C@@H]1C=C(CO)C(O)(C(=O)OC)[C@@]2(C)CCCC(C)(C)C12 (stereo partly specified),Potency,C33A,inactive
same,Potency,CAOV3,inactive
same,Potency,CASKI,inactive
same,Potency,Es-2,inactive
same,Potency,HeLa,inactive
same,Potency,Hek293T,inactive
same,Potency,JEG-3,inactive
same,Potency,OV90,inactive
same,Potency,PA-1,inactive
same,Potency,Tov-21-G,inactive
same,Potency,Tov112D,inactive
CCN1CCN(Cc2ccc(C(=O)Nc3ccc(C)c(Oc4ccc5c(c4)CC(=O)N5)c3)cc2C(F)(F)F)CC1,Potency,C33A,inactive
same,Potency,CAOV3,inactive
same,Potency,CASKI,inactive
same,Potency,Es-2,inactive
same,Potency,HeLa,inactive
same,Potency,Hek293T,inactive
same,Potency,JEG-3,inactive
same,Potency,OV90,inactive
same,Potency,Tov-21-G,inactive
same,Potency,Tov112D,inactive
CC(=O)O[C@@H]1[C@@H](OC(C)=O)[C@H](C)O[C@@H](O[C@H]2[C@@H]3C=CO[C@@H](O[C@@H]4O[C@H](CO)[C@@H](O)[C@H](O)[C@H]4O)[C@@H]3[C@@]3(CO)O[C@@H]23)[C@@H]1OC(=O)/C=C/c1ccccc1,Potency,C33A,inactive
same,Potency,CAOV3,inactive
same,Potency,CASKI,inactive
same,Potency,Es-2,inactive
same,Potency,HeLa,inactive
same,Potency,Hek293T,inactive
same,Potency,JEG-3,inactive
same,Potency,OV90,inactive
same,Potency,SKOV3,inactive
same,Potency,Tov112D,inactive
O=c1nc(-c2ccccn2)sc2ccccc12,Potency,C33A,inactive
same,Potency,CAOV3,inactive
same,Potency,CASKI,inactive
same,Potency,Es-2,inactive
same,Potency,HeLa,inactive
same,Potency,Hek293T,inactive
same,Potency,JEG-3,inactive
same,Potency,OV90,inactive
same,Potency,PA-1,inactive
same,Potency,Tov112D,inactive
CC1(CO)CC(O)[C@]2(C(=O)O)CCC34CC3(C=CC3[C@]5(C)C(CC[C@]34C)C(C)(CO)[C@@H](O)[C@H](O)[C@@H]5O)C2C1 (stereo partly specified),Potency,C33A,inactive
same,Potency,CAOV3,inactive
same,Potency,CASKI,inactive
same,Potency,Es-2,inactive
same,Potency,HeLa,inactive
same,Potency,Hek293T,inactive
same,Potency,JEG-3,inactive
same,Potency,OV90,inactive
same,Potency,SKOV3,inactive
same,Potency,Tov-21-G,inactive
same,Potency,Tov112D,inactive
CN1CCN(c2ccc(Nc3cc(-c4cccc(-n5ccc6cc(C7CC7)cc(F)c6c5=O)c4CO)cn(C)c3=O)nc2)CC1,Potency,C33A,inactive
same,Potency,CAOV3,inactive
same,Potency,CASKI,inactive
same,Potency,Es-2,inactive
same,Potency,HeLa,inactive
same,Potency,Hek293T,inactive
same,Potency,JEG-3,inactive
same,Potency,OV90,inactive
same,Potency,SKOV3,inactive
same,Potency,Tov-21-G,inactive
same,Potency,Tov112D,inactive
Cc1[nH]c2ccccc2c1CCNCc1ccc(/C=C/C(=O)NO)cc1,Potency,C33A,251 nM (active)
same,Potency,CAOV3,1000 nM (active)
same,Potency,CASKI,447 nM (active)
same,Potency,Es-2,355 nM (active)
same,Potency,HeLa,126 nM (active)
same,Potency,Hek293T,1580 nM (active)
same,Potency,JEG-3,251 nM (active)
same,Potency,OV90,1000 nM (active)
same,Potency,Tov-21-G,708 nM (active)
same,Potency,Tov112D,316 nM (active)
same,Potency,[1]; HiBiT,62.5 nM (active)
same,"activity change, negative = inhibition","[1]; Viability, at 45.9 µM (top of the series)",-25.2%
C=C1C(=O)O[C@@H]2C[C@]3(C)[C@@H](CCC(C)O)[C@@H]3C[C@H]12 (stereo partly specified),Potency,C33A,inactive
same,Potency,CAOV3,inactive
same,Potency,CASKI,inactive
same,Potency,Es-2,inactive
same,Potency,HeLa,inactive
same,Potency,Hek293T,inactive
same,Potency,JEG-3,inactive
same,Potency,OV90,inactive
same,Potency,PA-1,inactive
same,Potency,Tov112D,inactive
C[C@H]1CC[C@@]2(OC1)O[C@H]1CC3[C@@H]4CC[C@@H]5C[C@@H](O[C@@H]6O[C@H](CO)[C@@H](O[C@@H]7O[C@@H](C)[C@H](O)[C@@H](O)[C@H]7O)[C@H](O)[C@H]6O[C@@H]6O[C@H](CO)[C@@H](O)[C@H](O)[C@H]6O)CC[C@]5(C)C4CC[C@]3(C)[C@H]1[C@@H]2C (stereo partly specified),"activity change, negative = cytotoxicity",C33A,-15.7% [at 11.6 µM]
same,"activity change, negative = cytotoxicity",CAOV3,-14.9% [at 11.6 µM]
same,"activity change, negative = cytotoxicity",CASKI,2.17% [at 11.6 µM]
same,"activity change, negative = cytotoxicity",Es-2,0.261% [at 11.6 µM]
same,"activity change, negative = cytotoxicity",HeLa,24.8% [at 11.6 µM]
same,"activity change, negative = cytotoxicity",Hek293T,-22.5% [at 11.6 µM]
same,"activity change, negative = cytotoxicity",JEG-3,3.99% [at 11.6 µM]
same,"activity change, negative = cytotoxicity",OV90,-17.7% [at 11.6 µM]
same,"activity change, negative = cytotoxicity",SKOV3,-15.8% [at 11.6 µM]
same,"activity change, negative = cytotoxicity",Tov-21-G,-2.16% [at 11.6 µM]
same,"activity change, negative = cytotoxicity",Tov112D,-1.68% [at 11.6 µM]
